Screens from PubChem BioAssay.
MITF primary: human MITF inhibition, primary screen; 0.91% of 650,000 active; inhibition, % at 2.6 µM; O75030; AlphaScreen MITF homodimerization, bead proximity signal; AID 1259374; in the data active = inhibition above about 50%;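 also: 0% = vehicle wells with protein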
Target sequence (O75030 whole entry, looked up): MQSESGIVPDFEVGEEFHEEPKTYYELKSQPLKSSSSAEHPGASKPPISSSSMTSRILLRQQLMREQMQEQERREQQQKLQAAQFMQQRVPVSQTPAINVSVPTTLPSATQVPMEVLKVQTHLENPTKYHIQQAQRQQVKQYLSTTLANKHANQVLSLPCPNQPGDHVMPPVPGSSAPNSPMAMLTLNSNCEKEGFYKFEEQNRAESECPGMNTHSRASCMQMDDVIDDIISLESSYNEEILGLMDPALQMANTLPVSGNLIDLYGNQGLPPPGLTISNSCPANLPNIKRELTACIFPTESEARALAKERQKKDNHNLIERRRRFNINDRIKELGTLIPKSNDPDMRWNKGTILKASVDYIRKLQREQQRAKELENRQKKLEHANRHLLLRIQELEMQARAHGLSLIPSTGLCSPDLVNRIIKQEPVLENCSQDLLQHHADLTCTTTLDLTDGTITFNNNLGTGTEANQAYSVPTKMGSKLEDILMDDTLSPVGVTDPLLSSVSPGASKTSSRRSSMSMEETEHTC
TEAD-YAP inh: TEAD-YAP interaction inhibition; HEK-TIYL cells, TEAD-Gal4/YAP UAS-luciferase luminescence; inhibition, % at 9.12 µM; 1.4% of 640,000 active; in the data active = inhibition above about 32%;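 also: 0% = median of test compound wells and 100% = reference inhibitor wells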
FBW7 act: human FBW7 E3 ligase activation, primary screen | Q969H0 | 0.13% of 650,000 active | normalized activity (activation), % at 26.1 µM | AlphaScreen FBW7–phospho-cyclin E peptide binding, activator screen; in the data active = normalized activity above about 1.9%;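 also: purified mutant Fbw7 with reduced substrate affinity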
GPR151 ag: activates the human receptor GPR151; activation, % at 11.2 µM; Q8TDV0; PathHunter beta-arrestin GPR151 cells, luminescence; 1% of 650,000 active; in the data active = activation above about 4.9%;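 also: 0% = median of compound wells and 100% = cells with positive control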
Starred values were filed as active, the others as inactive. A selection: hits, their analogues and other compounds. The true share with any hit is near 3.5%.

SMILES	MITF primary	TEAD-YAP inh	FBW7 act	GPR151 ag
COc1cccc(-c2nn(C)c3sc(C(=O)N4CCN(c5ccccn5)CC4)cc23)c1	-3.8	35.3*	-0.3	0.3
O=C(Nc1ccc2nc(NC(=O)c3ccccc3Cl)sc2c1)c1ccccc1Cl	12.4	48.6*	0.2	0.5
CC(=O)Nc1ccc(OCCC[n+]2ccccc2)cc1	9.1	4.4	1.9*	-1.1
Fc1ccccc1N=c1oc2ccccc2cc1-c1nc2ccccc2[nH]1	-12.8	39.7*	0.0	-9.7
N#Cc1c(Cl)nc(Nc2cccc(F)c2)c(Cl)c1Cl	0.8	20.9	0.1	-1.3
Cc1ccccc1NC(=O)CCC(=O)N/N=C/c1ccccc1F	-13.4	1.7	-0.2	-1.6
Cc1cc(/C=C2\C(=O)NC(=O)N(C)C2=O)c(C)n1-c1ccc(C(C)C)cc1	15.1	5.5	-0.2	-0.5
CCC(=O)NC(c1ccccc1Cl)c1cc([N+](=O)[O-])c2cccnc2c1O (stereo not drawn)	71.9*	2.6	-0.9	-0.6
COCCNc1ccnc2c(-c3cccc(C(=O)O)c3)cnn12	-1.7	98.6*	-0.4	0.8
CNC(=O)c1cccnc1Nc1cc(NC(=O)Cc2ccc(OC)cc2)ncc1C(F)(F)F	-9.5	69.7*	-0.2	2.7
Cc1ccc(OCc2nc(-c3ccccn3)no2)c(Br)c1	4.2	39.2*	0.3	-7.2
CCOC(CCCNc1ncnc2sccc12)OCC	6.4	24.7	0.3	2.1
CS(=O)(=O)N(CC(=O)NCc1ccco1)c1ccc(C23CC4CC(CC(C4)C2)C3)cc1	5.1	2.3	0.1	-0.1
C=CC[n+]1c(NNC(=O)c2ccc(Br)cc2)sc(C)c1-c1ccc(OCC)cc1	-7.3	-3.8	-0.1	0.8
COc1cc(Nc2nccn3c(-c4ccc(F)c(Cl)c4)cnc23)cc(OC)c1OC	21.6	52.6*	-0.6	-0.7
Cc1ccc(C(=O)Nc2cccc(O)c2)cc1	11.4	82.0*	0.3	-9.1
O=c1/c(=C\c2ccc(O)cc2)sc2nc3ccccc3n12	19.2	72.6*	2.0*	-10.3
COc1ccc(NC(=O)C(=O)NCC2CCCN2S(=O)(=O)c2cccs2)cc1 (stereo not drawn)	1.4	45.1*	0.1	1.4
O=C(c1cc(-c2ccccc2)on1)N1CCCCCC1	23.3	-66.8	0.7	-1.0
COc1ccc(N(C(C)C(=O)Nc2ccc(F)c(Cl)c2)S(C)(=O)=O)cc1 (stereo not drawn)	-11.3	-1.1	0.0	-1.3
CCOC(=O)c1ccccc1NC(=O)c1cccc(Br)c1	-5.6	2.8	0.1	1.8
CC(=O)N(C1=C(N2CCCC2)C(=O)c2ccccc2C1=O)c1cccc(F)c1	18.3	41.9*	0.0	-2.1
O=C(NC1CCCC1)c1ccc2nc(-c3ccccc3)c(-c3ccccc3)nc2c1	-7.6	-2.9	0.1	-0.8
c1cc(-c2ccnc(Nc3ccc(-n4cnc(-c5ccncc5)n4)cc3)n2)cc(N2CCOCC2)c1	-12.7	19.6	-0.2	-0.7
CCN(CC)c1ccc(NC(=O)/C=C\c2ccccc2)cc1	9.1	-27.2	-0.3	-0.8
SMILES	MITF primary	TEAD-YAP inh	FBW7 act	GPR151 ag
CCOC(=O)c1nc(-c2ccccc2)oc1C(F)(F)F	10.3	1.7	0.2	0.3
Cn1c(=O)c2c(nc(-n3ccnc3)n2Cc2ccc(Cl)cc2Cl)n(C)c1=O	4.1	-16.6	1.9*	1.4
Cc1ccc(NC(=O)c2cc(-c3ccco3)on2)cc1C	-2.0	-67.9	-0.1	-0.6
Cc1nc2c(C(=O)N3CCCC3)c[nH]n2c(=O)c1Cc1ccc(Cl)cc1	14.8	8.1	1.9*	-0.3
Cc1ccc(NC(=O)c2cnn3c(C(F)(F)F)cc(-c4ccco4)nc23)cc1	4.3	-5.4	0.0	-0.4
Cn1nccc1-c1ccc2cnc(Nc3ccc(-n4cnc(N5CCOCC5)n4)cc3)nc2c1	0.8	-17.3	0.2	0.1
COC(=O)c1cc2c(cc1NC(=O)c1cccc3c1SCCC3=O)OCO2	-1.0	51.3*	0.0	-0.3
CCCNC(=O)c1sc(N)c(C(=O)OC)c1C	-3.1	-10.5	-0.1	0.6
NC(=O)c1c(NC(=S)NC(=O)c2cccc([N+](=O)[O-])c2)sc2c1CCCC2	16.5	2.0	0.2	0.2
Cc1ccc(NC(=S)NCc2ccco2)cc1	-2.5	-23.6	-0.2	0.3
CC(C)c1ccc(OCc2nc(-c3ccc([N+](=O)[O-])cc3)no2)cc1	3.7	-2.8	-0.1	0.2
CCN1CCc2c(sc(NC(=O)c3ccc(S(=O)(=O)N(CC)CC)cc3)c2-c2nc3ccccc3s2)C1	4.7	-0.8	0.1	0.1
CC(C)OC(=O)CSC1=C(C#N)C(c2ccccc2)CC(=O)N1 (stereo not drawn)	-7.2	62.1*	-0.1	0.9
COc1cc(Sc2ccccc2[N+](=O)[O-])ccc1N	1.2	45.5*	-0.3	-0.7
O=C(CCCCC(=O)N/N=C/c1ccccc1O)N/N=C/c1ccccc1O	7.1	40.0*	-0.6	0.9
Cc1cc(C)c(C(=O)/C=C/c2ccccc2F)c(=O)[nH]1	-19.7	66.2*	0.1	0.3
COc1cccc(-c2ccc(N3CCN(C)CC3)nc2)c1	-12.5	13.7	-0.2	-3.8
CCC(C)Nc1ncnc2ccccc12 (stereo not drawn)	-3.1	38.6*	-0.3	-0.2
COC(=O)c1ccc(/C=C(\C(=O)C(=O)O)c2ccc3ccccc3n2)cc1	10.9	60.0*	-0.1	-2.3
c1ccc(Nc2nc(Nc3ccc(N4CCOCC4)cc3)c3ncn(-c4ccsc4)c3n2)cc1	6.5	38.9*	0.3	2.7
Cc1[nH]c(=O)[nH]c(=O)c1S(=O)(=O)N1CCN(c2cccc(C(F)(F)F)c2)CC1	12.6	-1.4	0.4	0.8
COc1ccc(CCNc2nc(Nc3cccnc3)nc3c2ncn3C2CCCCC2)cc1	1.6	14.3	-0.1	-0.2
Cc1cc(C(=O)OCC(=O)N(c2ccccc2)C(C)C)c(C)o1	1.1	4.2	-0.2	-2.1
O=C(NCCCc1ccccc1)c1cc([N+](=O)[O-])ccc1Cl	7.5	53.0*	0.8	0.0
O=C1CCCN1CCCNc1nc(N2CCc3ccccc3C2)nc2c1ncn2CCN1CCCC1=O	-2.7	11.0	0.1	-1.4
SMILES	MITF primary	TEAD-YAP inh	FBW7 act	GPR151 ag
Cc1ccc(OCC(=O)Nc2ccccc2)c(Br)c1	3.6	70.3*	0.0	0.3
COC(=O)c1nn(-c2ccc(-c3ccccc3)cc2)cc1O	15.1	81.1*	0.1	-6.5
Cc1[nH]c2ccc(CNC(=O)Cn3c(C)nc4ccccc43)cc2c1C	13.4	50.1*	-0.1	0.4
CC(=O)c1ccc(NC(=O)/C=C/c2cccc3ccccc23)cc1	-3.0	-26.9	-0.1	1.7
CCNCc1cc(Br)ccc1OC	14.4	8.5	0.3	1.3
O=C(Nc1onc2c1CCCC2)c1ccc2c(c1)OCO2	6.3	64.7*	0.0	-9.0
Cc1cc(C=O)c(C)n1-c1cccc(I)c1	-4.9	-6.9	-0.1	-1.5
O=C(Nc1ccc2c(c1)OCO2)C1CC12CCN(C(=O)c1ccccc1-n1cccn1)CC2 (stereo not drawn)	4.6	-4.1	0.0	0.9
